# From PubChem BioAssay AID1662 (Broad Institute, 2009)
# Out of some 300,000 compounds screened, about 4,000 (1.3%) were called active. Shown is part of a subset that was picked to be rich in actives. Unmarked numbers belong to inactive results.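 How the source made its calls: active means mean replicate score, as percent of positive control median, at least 50; inconclusive means mean below 50 but one replicate at or above 50; inactive means mean and every replicate below 50.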
# Test: S. pyogenes SKKanGAS growth inhibitors in kanamycin, primary screen, streptokinase expression inhibitor project, SKKanGAS strain, BacTiter-Glo luminescence (AID 1662);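 further: strain carries kanamycin resistance gene driven by streptokinase promoter and grows in 40 µg/ml kanamycin; loss of luminescence reflects streptokinase promoter inhibition or plain growth inhibition; 0% = median of DMSO wells and 100% = positive control at its reference dose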
# Details: 6 h, at 7.5 µM, active compounds read high
row,SMILES,inhibition
1,O=C(CCCO)N/N=C/c1cc(Br)ccc1O,-3.72%
2,O=C(COC(=O)c1ccccc1SCC(=O)N1CCCC1)Nc1ccccc1OC(F)F,34%
3,COc1ccc(NC(=O)CCCC(=O)c2ccccc2)cc1,1.96%
4,CSCCC(NS(=O)(=O)c1ccccc1F)C(=O)N1CC=C(c2ccccc2)CC1 (centres undefined),-1.43%
5,CCN(CCn1cccn1)C(=O)CC1C(=O)NCCN1Cc1cccc(OC)c1OC (centres undefined),-6.29%
6,NS(=O)(=O)c1ccc(NC(=S)NC(=O)c2cccc(Br)c2)cc1,0.49%
7,CCC(c1nnc(SCC(=O)NNC(=O)c2ccccc2)n1Cc1ccccc1)N(C)C (centres undefined),-9.47%
8,C=C(C)COc1ccc(-c2n[nH]c(C)c2-c2ccccc2OC)c(O)c1,10.6%
9,CCn1c(NC(=O)c2nn(C)cc2Br)nc2ccccc21,-1.42%
10,N#Cc1c(-c2ccccc2)nc(SCc2ccc([N+](=O)[O-])cc2)[nH]c1=O,15.1%
11,COc1cc(NC(=O)c2cccs2)ccc1NC(=O)c1ccccc1Cl,3.93%
12,CSc1nc2ccccc2c(=O)n1Cc1ccc(F)cc1,18.7%
13,COc1ccccc1C(=O)NCCC(=O)NN1C(=O)NC2(CCCCC2)C1=O,-9.03%
14,CN1CCN(C2Cc3ccc(Cl)cc3Sc3ccc(F)cc32)CC1 (centres undefined),68.7% (active)
15,c1ccc2sc(NN=C3CCCC3)nc2c1,18.5%
16,CCCOc1ccc(-c2nc(N)n[nH]2)cc1,-0.246%
17,COc1ccccc1CCC(=O)NNC(=O)c1ccncc1,-5.32%
18,Cc1c(CC(=O)NCCCCCC(=O)O)c(=O)oc2cc3occ(-c4ccccc4)c3cc12,18.7%
19,CCC(=O)Nc1nc2ccccc2n1Cc1ccccc1C,61.8% (active)
20,CC(CNc1ccc([N+](=O)[O-])cc1)NC(=O)c1ccccc1Br (centres undefined),-0.0993%
21,C/C(=N\NC(=O)c1ccc(C)cc1)C1C(=O)c2ccccc2C1=O,52.3% (active)
22,O=c1[nH]c(CCl)nc2cc(-c3ccc(Cl)cc3)sc12,29.5%
23,CC1=C(C(=O)Nc2ccccc2)C(c2cccs2)C(C#N)=C(SCC#N)N1 (centres undefined),15.4%
24,CC(C)CC1(C(=O)NCc2ccccn2)C=CCN1C(=O)c1ccccc1 (centres undefined),-5.95%

row,SMILES,inhibition
1,CCCCn1c(CCCNC(=O)CC)nc2ccccc21,-0.548%
2,CCC(NC(=O)C1CCCC1)c1ccc(C)cc1 (centres undefined),5.2%
3,Cc1[nH]n(-c2ccccc2)c(=O)c1CCOC(=O)c1ccc(C(F)(F)F)cc1,3.86%
4,O=C(OCC(=O)c1c[nH]c2ccccc12)c1cccc(O)c1,-11.7%
5,COC(=O)C1=C(C)NC(=O)CC1c1ccccc1OC (centres undefined),4.98%
6,O=C1c2ccccc2C2=Nc3ccccc3SC(c3ccccc3F)C12 (centres undefined),52.9% (active)
7,CCn1c2ccccc2c2cc(NC(=O)COC(=O)c3ccccc3Br)ccc21,2.54%
8,CN(C)/N=C/c1cc(Cl)cc([N+](=O)[O-])c1O,0.131%
9,CCCC(=O)Nc1nc2ccc(NC(=O)c3cccnc3)cc2s1,-13.3%
10,O=C1CCCc2c1nc(-c1cccc(Cl)c1)n2O,-3.24%
11,Cc1ccc(CN2CCC(N3CCC(C(=O)NCC4CCCO4)CC3)CC2)o1 (centres undefined),4.3%
12,O=c1[nH]oc(O)c1-c1ncc(C(F)(F)F)cc1Cl,-8.5%
13,CC1=CC=CN2C1=NC(=O)CC2(C)C(=O)N(CC(=O)NC1CCCC1)c1ccccc1C (centres undefined),1.46%
14,Cc1ccc2c(c1)-c1c(ssc1=S)C(C)(C)N2C(=O)CN1C(=O)c2ccccc2C1=O,24.3%
15,Cc1nnc(SCC(=O)Nn2cnnc2)s1,4.69%
16,COc1cc(C)c(S(=O)(=O)N2CCOCC2)c(C)c1C,0.811%
17,Cc1cccc(-c2nc3ccccc3c(=O)n2NC(=O)Cc2ccc(Cl)cc2)c1,-2.71%
18,COC(=O)Cc1ccc(Oc2ncc(C(F)(F)F)cc2Cl)cc1,-5.08%
19,O=C(NCCOc1ccccc1F)Nc1ccc(Br)cc1,-7.4%
20,COc1ccc(C(=O)O)cc1S(=O)(=O)NCc1cccnc1,0.329%
21,C=CCNC(=O)c1ccc2c3n(nc2c1)-c1ccc(C)cc1CO3,-8.54%
22,O=C(Nc1nnc(C2=COCCO2)o1)c1ccc([N+](=O)[O-])s1,63.4% (active)
23,COc1ccc2nc(NC(=O)NC3CCCCC3)sc2c1,-5.74%
24,CCCCc1nc(NCc2ccccc2)c(C#N)c2c1CCCC2,60% (active)

row,SMILES,inhibition
1,CN(c1ccccc1)S(=O)(=O)c1cc(C(=O)Nc2nc3ccccc3[nH]2)ccc1Cl,58.3% (active)
2,Cc1ccc(N=C2SCCCN2C(=O)c2cccc(N3C(=O)CCC3=O)c2)cc1Cl,1.34%
3,CCCCc1nc(NCCN)c(C#N)c2c1CSC(C)(C)C2,-15.3%
4,CCOC(=O)c1ccc(Nc2cc3ccccc3c(=O)[nH]2)cc1,3.57%
5,Cc1nc2c(-c3ccccc3)c(C)[nH]n2c(=O)c1Cl,18.8%
6,COc1ccc(NC(=O)CSc2nc3ccccc3c(=O)n2C)cc1,-4.23%
7,O=C(NNC(=S)NC(=O)c1cn(-c2ccccc2)nc1-c1ccccc1)c1ccncc1,99.7% (active)
8,COc1cc2ccccc2cc1C(=O)N(CCN(C)C)c1nc2c(F)cccc2s1,0.17%
9,O=C(O)CCn1cc(/C=C/C(=O)c2ccc(Cl)cc2)c(-c2cccc(Br)c2)n1,63.3% (active)
10,O=C(c1ccco1)N1CCN(C(=O)c2cc(-c3ccccc3F)no2)CC1,63.3% (active)
11,COCC(C)n1c(C)cc(C(=O)CSc2cc(C)c3ccccc3n2)c1C (centres undefined),2.07%
12,Clc1ccc(Nc2nc(-c3cccs3)cs2)nc1,64.4% (active)
13,CCCCCCc1cc2cc(-c3nnc(-c4ccccc4)o3)c(=O)oc2cc1O,62% (active)
14,COc1ccc(C(=O)/C=C/c2ccc(-c3ccccc3)cc2)cc1CSCC(=O)O,51.6% (active)
15,O=C(Nc1ccc2ccccc2c1)/C(=C/c1cccc(Br)c1)NC(=O)c1ccco1,14.5%
16,Cc1cc(Cl)c2oc(C(=O)NC(C)c3ccncn3)c(C)c2c1 (centres undefined),-5.52%
17,Clc1ccc(C2CC(c3cccs3)n3ncnc3N2)cc1Cl (centres undefined),-0.937%
18,CN(CCc1ccccn1)S(=O)(=O)c1ccc2c3c(cccc13)C(=O)N2,-0.86%
19,O=[N+]([O-])c1ccc(NCCCO)c(C(F)(F)F)c1,0.29%
20,Oc1ccc(C2Nc3cccc4cccc(c34)N2)cc1,3.2%
21,Oc1c(CN2CCN(c3ccc(F)cc3)CC2)cc(Cl)c2cccnc12,81.2% (active)
22,CC(C)CCNC(=O)CCNS(=O)(=O)c1ccc(Cl)cc1,-4.22%
23,Cc1nn(C)c(C)c1S(=O)(=O)N1CCC(CO)(Cc2ccc(Cl)cc2)CC1,-2.57%
24,Cc1ccc(C)c(NC(=S)NNC(=S)Nc2ccc(C(C)C)cc2)c1,51.2% (active)

row,SMILES,inhibition
1,COc1ccc(C(=O)NCC(=O)N/N=C/c2ccc([N+](=O)[O-])s2)cc1OC,-2.08%
2,O=C(c1cccs1)C1C(c2ccc(Br)cc2)NC(=S)NC1(O)C(F)(F)F (centres undefined),-1.18%
3,Nc1nc(NC(=O)/C=C/c2ccc(F)cc2)nn1-c1ccccc1,76.1% (active)
4,COc1ccc(CC(=O)NCC(=O)N/N=C/c2cc(Br)ccc2OC)cc1,4.99%
5,CC(OC(=O)CNC(=O)c1ccc(Cl)c([N+](=O)[O-])c1)C(=O)NCc1ccco1 (centres undefined),-7.18%
6,CC(=O)Nc1ccc(NC(=O)C(C)n2c3ccccc3c3nc(=O)cc(C)n32)cc1 (centres undefined),3.43%
7,COc1cc2cc(C(=O)N/N=C/c3cccc(OC)c3OC)[nH]c2cc1OC,2.92%
8,Cc1ccccc1NC(=O)CNc1ccccc1N1CCCCC1,9.21%
9,CCOc1cc(N2CCOCC2)c(OCC)cc1NC(=O)c1ccc(C)s1,-3.59%
10,N#C/C(=C(/O)COc1cccc2ccccc12)c1nc2ccccc2[nH]1,7.13%
11,CC1(C)Cc2c(sc(NC(=O)C(=O)NCC3CCCO3)c2C(=O)O)CO1 (centres undefined),2.62%
12,N=c1c2c(-c3ccccc3)c(-c3ccccc3)oc2ncn1Cc1ccco1,63.5% (active)
13,CCOC(=O)c1c(-c2ccccc2)oc2cc(Br)c(O)cc12,12.5%
14,O=C(NC1CC1)c1ccc(-c2ccccc2)cc1,1.81%
15,Cc1cc(N=Nc2ccc3ccccc3c2)ccc1O,81.9% (active)
16,CCCN(CC(=O)Nc1ccccc1OC)C(=O)CCC(=O)c1ccc(F)cc1,-6.42%
17,COc1ccccc1N1CCN(C(=O)CCS(=O)(=O)c2ccc3c(c2)NC(=O)C(C)S3)CC1 (centres undefined),-2.2%
18,COCCCNC(=O)C1CC(=O)N(CCc2ccc(F)cc2)C1 (centres undefined),1.79%
19,CC(OC(=O)c1ccc2noc(-c3ccccc3)c2c1)C(N)=O (centres undefined),6.64%
20,Cc1ccsc1C(=O)OCC(=O)c1cc(C)n(CC2CCCO2)c1C (centres undefined),9.42%
21,O=C(c1cc2c(s1)CCC2)N1CCN(c2ccccc2)CC1,3.4%
22,CCCCCN(C(=O)CCC(=O)OCCOc1ccc(OC)cc1)c1c(N)n(CCCC)c(=O)[nH]c1=O,-3.52%
